Bioassay records (PubChem BioAssay)
Shown are actives, neighbours in structure and some others; about 7.7% of the full set was active somewhere.
HCMV inh: qHTS Assay for inhibitors of the human cytomegalovirus (HCMV) | HFF cells, HCMV-luciferase reporter, 72 h; active compounds read low | activity change, negative = inhibition, % at 57.5 µM | 4.5% of 410,000 active; in the data active = activity change below about -60%; inconclusive = no clear call, values can overlap the other calls; inactive = above about -39%
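Two compound doses tested in HFFs infected with HCMV-luciferase, MOI 1 PFU/cell, 72 h at 37C. Lysate luminescence read with OneGlo; data normalized against buffer-only and 10uM Salinomycin inhibitor controls.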
FMDV inh: High Throughput Screening for Foot and Mouth Disease Virus Antivirals. FMDV antiviral cell-based qHTS. Potency, µM (highest dose often 57.9 µM), for the others: at the highest dose activity change, negative = inhibition, hits mostly inhibitors. 1.2% of 410,000 active. AID 1159524, 2015; calls by dose curve; tested in HEK293T cells; also: read-out not given here; potency is read from the fitted curve at half-maximal effect; nearly all actives have a fitted effect of over 45% in size
Giardia FBPA inh: qHTS Assay for Inhibitors of Fructose-1,6-bisphosphate Aldolase from Giardia Lamblia; A8B2U2; purified Giardia FBPA; Potency, µM (highest dose often 59.6 µM), for inactives: top-dose activity, negative = inhibition, actives largely listed as inhibitors; 0.71% of 290,000 active; also: potency is read from the fitted curve at half-maximal effect; nearly all actives have a fitted effect of over 55% in size
Target sequence (A8B2U2 whole entry, looked up): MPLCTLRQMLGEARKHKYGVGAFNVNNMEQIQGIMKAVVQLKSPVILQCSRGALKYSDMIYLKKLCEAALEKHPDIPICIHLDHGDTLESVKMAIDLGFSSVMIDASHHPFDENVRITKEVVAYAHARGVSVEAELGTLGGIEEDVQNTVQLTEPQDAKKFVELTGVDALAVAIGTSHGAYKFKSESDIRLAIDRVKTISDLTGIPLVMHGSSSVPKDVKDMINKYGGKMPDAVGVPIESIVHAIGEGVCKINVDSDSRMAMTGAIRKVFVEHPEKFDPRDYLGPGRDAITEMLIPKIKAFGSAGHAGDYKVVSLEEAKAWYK
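40 nM FBPA preincubated 10 min at RT with compound (up to 57.5 uM final), then substrate plus GAPDH/TPI/NAD/arsenate coupling and diaphorase/resazurin added. Fluorescence read after 20 min at RT, 525/598 nm.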
RE007 growth inh: qHTS Assay for Inhibitors of the HIV-1 protein Vpr; S. pombe RE007 Vpr strain, BacTiter-Glo ATP luminescence, 24 h; Potency, µM (top dose mostly 92.2 µM), inactives show top-dose activity change, negative = less growth, most hits filed as inhibitors; 0.21% of 360,000 active; active = well fitted falling curve with a large enough effect; inconclusive = small, poorly fitted or top-dose-only effect; inactive = no such curve, though single readings can be large or run the other way; also: potency is read from the fitted curve at half-maximal effect; nearly all actives have a fitted effect of over 50% in size
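Fission yeast strain RE007, carrying one chromosomally integrated HIV-1 vpr copy, was seeded at OD 0.01 in PMG+AL medium with 23 nL pinned compound. After 24 h at 30 °C and 99% humidity, viability was read by BacTiter-Glo luminescence.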
Sm TGR block: qHTS Assay for the Inhibitors of Schistosoma Mansoni Peroxiredoxins. 3% of 360,000 active. Potency, µM (series often up to 114 µM), without a hit: at the highest dose activity change, negative = inhibition, hits mostly inhibitors. AID 485364, 2010. purified TGR, DTNB reduction, TNB absorbance 405 nm; also: potency is read from the fitted curve at half-maximal effect; nearly all actives have a fitted effect of over 60% in size
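First, TGR (20 nM dispensed) and NADPH were mixed with compound. Second, a 15 min room-temperature incubation followed. Third, further NADPH and then DTNB were added to start the reaction. Finally, TNB absorbance was monitored kinetically.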
Tb PYK inh: qHTS of Trypanosoma Brucei Inhibitors; Potency, µM (highest dose often 76.8 µM), inactives show top-dose activity, negative = inhibition, hits mostly inhibitors; 0.12% of 410,000 active; pyruvate kinase (Trypanosoma brucei), Q57TT1; TbPYK enzyme, Kinase-Glo Plus ATP luminescence, 45 min; also: potency is read from the fitted curve at half-maximal effect; nearly all actives have a fitted effect of over 50% in size
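TbPYK + substrate in 50 mM TEA pH 7.2, 100 mM KCl, 10 mM MgCl2, 0.05% BSA, 0.01% Tween-20; cpd pinned; ADP 130 uM final; 45 min RT; Kinase-Glo Plus 10 min; luminescence endpoint.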
The depositor's hits bear a star; ? = inconclusive; . = no result shown. Unless noted, calls follow the shape of the dose curve; as a rule, active = well fitted curve in the direction sought with a large enough effect; inconclusive = small, poorly fitted or top-dose-only effect, or another doubt; inactive = no such curve, though single readings can be large; an effect the other way counts as inactive or inconclusive. % is scaled to controls: 0 for no effect and ±100 for the full control effect.

SMILES | HCMV inh | FMDV inh | Giardia FBPA inh | RE007 growth inh | Sm TGR block | Tb PYK inh
COc1ccc(NS(=O)(=O)c2cc(NC(=O)CC(C)(C)C)ccc2N2CCCC2)cc1 | -23 | 49% | . | -6% | 2% | -18%
Cc1ccc(S(=O)(=O)CCC(=O)c2cccc([N+](=O)[O-])c2)cc1 | -12 | 25µM* | -6% | 5.6µM* | ? | ?
CCc1c(C)sc2c1CCN(Cc1ccccc1F)C2c1ccccc1 (stereo unspecified) | -105* | ? | . | . | -2% | 1%
O=C(NCc1ccccc1)Nc1cccn(Cc2ccccc2)c1=O | ? | 0% | -7% | 2% | 2% | -7%
Cn1c(SCC(=O)NCC2CCCO2)nc2scc(-c3ccccc3)c2c1=O (stereo unspecified) | 41 | -29% | . | -17% | -3% | -4%
Cc1cc(NS(=O)(=O)c2ccc(NC(NC(=O)C(C(F)(F)F)C(F)(F)F)(C(F)(F)F)C(F)(F)F)cc2)no1 | . | -26% | -7% | -1% | 13µM* | -7%
CCOc1ccccc1NC(=O)NCCn1c(=O)oc2ccc(C)cc21 | 2 | -14% | . | . | 4% | 0%
C#CCNC(=O)C1=C[C@H](C2CCCCC2)C[C@H](OCCCCO)O1 | -17 | -9% | -15% | 2% | 13µM* | -1%
O=C(O)CCc1ccc(-c2ccc(F)cc2)n1NC(=O)c1ccco1 | -30 | -6% | -1% | -10% | 40µM* | 2%
COc1cc(OC)c(CN2CCOc3ccc(CN4CCC(O)CC4)cc3C2)c(OC)c1 | . | -12% | . | . | . | .
Fc1ccc(-[n+]2nc(Nc3ccccc3)sc2-c2c(Cl)cccc2Cl)cc1 | ? | ? | ? | -8% | 0% | 5%
Cc1cc(NC(=O)CCC(=O)N(c2ccccc2)C(C(=O)NC2CCCCC2)c2cccs2)no1 (stereo unspecified) | -65* | -1% | 3% | 9% | -2% | 2%
Cc1ccc(CNC(=O)CCS(=O)(=O)c2cc3c(cc2Cl)NC(=O)CO3)o1 | 9 | -10% | -9% | -5% | -2% | 2%
COc1cccc(C(=O)/C=C/c2ccc(OCC#N)c(OC)c2)c1 | -100* | ? | -6% | -20% | -8% | -8%
COC(=O)c1ccccc1C(=O)N1CCOc2ccc(CN3CCN(c4ccccn4)CC3)cc2C1 | . | -15% | . | . | . | .
COCCn1c(SCC(=O)Nc2ccccc2)nc2c(oc3ccccc32)c1=O | -17 | -6% | 4% | 8% | 3% | 7%
CN(C(=O)CC1C(=O)NCCN1Cc1ccc(F)c(F)c1)C1CCOCC1 (stereo unspecified) | -21 | -4% | -20% | 3% | 45µM* | -3%
Cc1ccc(NC(=O)N(Cc2ccc3c(c2)OCO3)C2CCN(Cc3ccccc3)CC2)cc1C | -21 | -16% | . | . | 1% | -3%
COc1ccc(C(=O)NCCn2cc(SCc3cc(C)ccc3C)c3ccccc32)cc1 | -33 | ? | . | . | 15% | -4%
CCc1nnc(NS(=O)(=O)c2ccc(NC(=O)/C=C/C(=O)O)cc2)s1 | 86 | -7% | -27% | 14% | 5.6µM* | -6%
COc1ccc(C(=O)CN2CCN(c3cc(C)nc4ccccc34)CC2)cc1 | -61* | ? | -4% | -10% | 20µM* | 0%
CCOC(=O)Cc1ccc(NC(=O)NCc2ccc3c(c2)CCN3C(=O)CC)cc1 | -22 | -18% | . | . | 9% | -4%
O=C1C(=C(c2ccccc2)N2CCOCC2)Cc2ccccc21 | -99* | 8.9µM* | . | -5% | . | -6%
Cc1ccc(NC(=O)c2cc(S(=O)(=O)N3CCOCC3)cs2)cc1 | 4 | ? | 2% | 5% | 7% | -1%
CCOC(=O)N1CCN(C(=O)c2cc(COc3ccc4ncccc4c3)on2)CC1 | -74* | ? | 0% | -11% | ? | -4%
SMILES | HCMV inh | FMDV inh | Giardia FBPA inh | RE007 growth inh | Sm TGR block | Tb PYK inh
Cc1cc(/C=N/Nc2ncnc(N)c2[N+](=O)[O-])c(C)n1-c1ccccc1 | -83* | 3.5µM* | ? | -10% | 0% | -2%
Cc1cc(C)c(Cn2cnc3nc4c(cc3c2=O)CCCC4)c(C)c1 | -18 | -10% | . | . | -3% | 2%
Cc1ccc(S(=O)(=O)Nc2ccc(NC(=O)Nc3cccc(C(F)(F)F)c3)cc2)cc1 | -62* | ? | -4% | 11% | -2% | -5%
Cc1ccc(CN2C[C@H](Sc3ccccn3)C[C@H]2C(=O)Nc2ccc3sc(C)nc3c2)c(C)c1 | . | 6% | . | . | . | .
Cc1ccc(-c2csc(=S)n2CC(=O)OCC(=O)NCc2ccco2)cc1 | 47 | ? | -1% | -3% | 40µM* | -11%
Cc1ccc(N2NC(=O)/C(=C\c3cc4c(cc3[N+](=O)[O-])OCO4)C2=O)cc1C | 102 | 13µM* | -5% | -18% | ? | ?
Oc1cccc2c(NC(=S)Nc3ccc(OC(F)F)cc3)cccc12 | -99* | ? | ? | -26% | -11% | -5%
CCn1c(Sc2ccc([N+](=O)[O-])cn2)nnc1-c1ccco1 | -86* | ? | -24% | -3% | -34% | -19%
O=C1OC(c2ccccc2)=C/C1=C/c1cccs1 | 26 | 15% | 3% | -14% | -34% | -15%
COc1ccc(C2=Nc3ccccc3N(CC(=O)Nc3cccc(C(C)=O)c3)C(=O)C2)cc1 | 14 | -4% | . | . | 2% | 4%
CN(C)S(=O)(=O)c1ccc(-c2csc(N/N=C/c3ccco3)n2)cc1 | 0 | 6.3µM* | -9% | -5% | ? | -7%
Cc1c(O)ccc(/C=N/Nc2ncccc2[N+](=O)[O-])c1O | -69* | -20% | 16% | ? | -22% | -13%
Cc1ccc(CNC(=O)c2ccc3c(c2)N(Cc2ccccc2F)C(=O)c2ccccc2S3(=O)=O)cc1 | 3 | -4% | . | . | -1% | -1%
COc1ccccc1Cn1c(CNS(=O)(=O)c2ccc(Cl)s2)nc2cccnc21 | 9 | 54% | . | . | -3% | -4%
O=C(NCC1CCC2(CCN(Cc3cccn3-c3ccc(Cl)cn3)CC2)O1)c1ccccc1 (stereo unspecified) | . | -18% | . | . | . | .
CN1CCN(C(=O)C2CCC(=O)N(Cc3cccc(C(F)(F)F)c3)C2)CC1 (stereo unspecified) | -7 | -15% | . | ? | 7.9µM* | 9%
COc1cccc(/C=N/NC(=O)c2cc3cc([N+](=O)[O-])ccc3s2)c1O | -104* | -6% | -24% | 0% | -11% | -2%
